An excerpt weighted towards active compounds, which were near 0.36% of everything screened.
IMPase Li inh: membrane-permeable IMPase blocker, potentiated with lithium | CHO-M1 cells, IP1 TR-FRET (IP-One), carbachol + lithium | Potency, µM (series often up to 59.4 µM), without a hit: at the highest dose activity, negative = IMPase inhibition, usual class: inhibitors | 210,000 tested, 0.35% active | AID 1457; active = well fitted inhibition curve with a large enough effect; inconclusive = small, poorly fitted or top-dose-only effect; inactive = no such curve, though single readings can be large or run the other way;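 note: IP1 builds up when IMPase is blocked and the TR-FRET signal falls; potency is the fitted concentration of half-maximal effect; plate controls were basal vehicle for no effect and high inhibitor control for full effect; nearly all actives have a fitted effect of over 50% in size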
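Lithium-sensitised IP1 accumulation assay; M1-expressing CHO cells treated 30 min at 37C with compound. Competitive antibody detection by time-resolved FRET followed a 10 min room-temperature lysis step.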
IMPase inh: membrane-permeable compound that blocks inositol monophosphatase. 120,000 tested, under 10 active. CHO-M1 cells, IP1 accumulation, HTRF TR-FRET ratio. P97697. inhibition (IP1 accumulation), % at 46.1 µM; active = well fitted curve in the direction sought with a large enough effect in the signal ratio, not every such curve was filed as active; inconclusive = small, poorly fitted or top-dose-only effect, or a change in a side signal; inactive = no such curve, though single readings can be large or run the other way; the % refers to the signal ratio;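 note: cells stimulated with carbachol in lithium chloride buffer; plate controls were DMSO basal wells for no effect and reference inhibitor wells for full effect; higher means more IMPase inhibition seen as more IP1 and lower FRET ratio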
Target sequence (P97697 whole entry, looked up): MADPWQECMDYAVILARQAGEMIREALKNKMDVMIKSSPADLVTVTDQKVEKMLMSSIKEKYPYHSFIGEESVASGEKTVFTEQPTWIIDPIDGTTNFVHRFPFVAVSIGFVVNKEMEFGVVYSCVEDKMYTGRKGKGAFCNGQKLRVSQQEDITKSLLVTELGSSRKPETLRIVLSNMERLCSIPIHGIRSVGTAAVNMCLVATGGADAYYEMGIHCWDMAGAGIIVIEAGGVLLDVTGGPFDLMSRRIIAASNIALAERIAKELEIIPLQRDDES
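Elevated IP1 in lysates lowers TR-FRET signal (665/620 ratio and 620 channel reported). Cells were CHO-M1, given carbachol (50 uM as added) plus 50mM LiCl, pH 7.4, 30 min, 37C; compounds titrated up to 46 uM; AC50 by Hill equation.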
An asterisk follows results filed as active; ? = inconclusive; . = no result given; ! = not active in a repeat; [ ] = remark or other dose.

SMILES | IMPase Li inh | IMPase inh
COC(=O)[C@H](Cc1ccccc1)NC(=O)O[C@@H]1C(=O)c2ccc(OC)cc2O[C@H]1c1ccc2c(c1)OCO2 | 9.2% | .
COc1cccc(Cn2c(=O)c(-c3cn(C)c4ccccc34)nc3cnc(OC)nc32)c1 | -3.9% | .
COc1ccc(-c2c(O)c3c(OC)c4c(cc3oc2=O)OC(C)(C)CC4)cc1 | 1.4% | .
Cc1ccc2nc(SCC(=O)NCC3CCCO3)c(C#N)cc2c1 (centres undefined) | ? | -5.8
C[C@]12CCC(=O)C=C1CCC1C3CC[C@](O)(C(=O)CO)[C@@]3(C)CC3OC312 (some centres undefined) | 7.4% | .
CC1(C)OC2C(CO)OC(n3cnc4c(=O)[nH]c(N)nc43)C2O1 (centres undefined) | 9.6% | .
Cc1nc(NC(=O)COC(=O)c2ccc(S(=O)(=O)N3CCc4ccccc4C3)cc2)c(Cl)cc1Cl | 10µM* | .
Cc1cccc(-c2nc3c(cnn3-c3ccccc3)c(=O)n2-c2cccc(Cl)c2)c1 | . | 2.3
Cc1nc(SC2CCOC2=O)c2c(C)c(C)sc2n1 (centres undefined) | 7.08µM* | ?
N#Cc1cnn2c(N)c(-c3ccc(Cl)cc3)cnc12 | 11.2µM* | .
CCN(CC)CCCN1C(=O)C(O)=C(C(=O)c2ccc(C)o2)C1c1ccc(C)o1 (centres undefined) | -0.4% | -0.6
Cc1ccc(CNc2nc3ccc(Cl)cc3n3nnnc23)cc1 | . | 3.0
CCC(C)c1ccc(NC(=O)c2cccnc2)cc1 (centres undefined) | 25.5%[38.3 µM] | 7.1
N#Cc1c(-c2ccc3c(c2)OCO3)ccn2nc(-c3cccc(C(F)(F)F)c3)nc12 | 12.6µM* | 11.0
CC1CCC2CC1C2(C)C (centres undefined) | -16.2% | .
CCOc1cc(C2C(C(=O)c3ccco3)=C(O)C(=O)N2CCc2ccccc2)ccc1O (centres undefined) | 1.8%[38.3 µM] | 7.7
Cc1c(-n2c(=S)[nH]c3ccccc3c2=O)c(=O)n(-c2ccccc2)n1C | -0.3%[38.3 µM] | -1.5
COc1cc(NC(=O)Cn2c(C)cc3ccccc3c2=O)cc(OC)c1OC | 25.1µM* | ?
Nc1c(C(=O)O)cnc2c(-c3ccc(Cl)cc3)cnn12 | 23.3% | .
CCC(=O)c1ccc(CCCCCC(=O)O)s1 | ? | -14.1
[ClH+][Cu][ClH+].[Cu].[OH2+]c1ccc2ccccc2c1CN1CCCCC1.[OH2+]c1ccc2ccccc2c1CN1CCCCC1 | -11.1% | .
O=C1c2c(O)cc(O)cc2O[C@@H](c2ccc(O)c(O)c2)[C@H]1O | . | 16.5
Cc1ccc(-c2nc(=S)c3c(n2Cc2ccco2)CC(C)(C)OC3)cc1 | 3.98µM* | -2.2
O=C(O)CSc1ncnc2c1oc1ccccc12 | . | -28.4
CCCCc1nc2sc3c(SCC(=O)NCc4ccco4)ncnc3c2c2c1CCC2 | 5.01µM* | ?
SMILES | IMPase Li inh | IMPase inh
Cc1ccc(C)c(NC(=O)c2cc3c([nH]c4ccccc43)c(C)n2)c1 | 11.2µM* | 4.8
N#Cc1cc(-c2ccc(Cl)cc2)cnc1Sc1ccc(F)cc1 | 25.1µM* | -0.3
CCN(CC)Cc1c(O)c(Cl)cc2c3c(c(=O)oc12)CCCC3 | 12.6µM* | -20.8
Cc1cccc(N2CCN(Cc3nnc(-c4ccc5c(c4)OCO5)o3)CC2)c1C | . | -2.2
O=C(O)[C@@H]1[C@@H](C(=O)O)[C@@]23CCCC2=C2CC[C@@]3(C(=O)O)[C@@]3(C(=O)O)C[C@@]213 | 6.8% | .
O=c1[nH]c(=S)c2c(n1-c1ccccc1)CCC2 | 10µM* | ?
CCOC(=O)c1ccccc1NC(=O)c1cncc(Br)c1 | 1.26µM* | ?
COc1ccc(-n2cc(-c3ccc(OC)c(OC)c3)[nH]c2=S)cc1 | -3.7% | .
COc1ccc(NC(=O)COc2ccc(-c3nn(C)c(=O)c4ccccc34)cc2)cc1 | 9.2% | 4.3
COc1cccc(CN2CC(O)=C(c3nc(-c4ccc(Cl)cc4)cs3)C2=N)c1 | 5.62µM* | 18.2
O[C@@H](c1cc(C(F)(F)F)nc2c(Cl)cc(Cl)cc12)C1CCCCN1 (some centres undefined) | -1.9% | .
CCc1nc(SCC(=O)NCc2ccco2)c2c3c(sc2n1)CCCC3 | 7.4% | ?
COCCCCC(=NOCCN)c1ccc(C(F)(F)F)cc1 | 12.4% | -1.7
O=c1c(O)c(-c2ccc(O)cc2)oc2cc(O)ccc12 | -18.7% | -21.8
CSc1nc(-c2ccco2)cc(-c2ccccc2)c1C#N | -9.7%[38.3 µM] | ?
Cc1ccc(-c2nc3nc(C)cc(N4CCN(c5cccc(C)c5C)CC4)n3n2)cc1 | . | -4.3
COc1cc2cc(Br)cc(Br)c2nc1C | 12.6µM* | ?
CC(C)NS(=O)(=O)c1ccc(OCC(=O)N2CCN(c3cccc(Cl)c3)CC2)cc1 | . | 9.4
COc1ccccc1N1CCN(CCn2c(=O)c3c(c4ccccc4n3C)n(C)c2=O)CC1 | -1.3% | .
C/C=C/C(=O)Nc1nnc(-c2ccccc2C)s1 | 10µM* | .
COc1cc(S(=O)(=O)n2cnc(C)c2)ccc1Br | 11.2% | .
O=C(O)c1cc(-c2ccco2)nc2ccc(Br)cc12 | 10µM*! | ?
OCCSc1ncnc2c1oc1ccccc12 | -13.1%[38.3 µM] | 0.4
COc1ccc(NC(=O)c2ccccc2NC(=O)COc2ccccc2)cc1 | -0.5%[38.3 µM] | 0.6
C[N+](C)(C)CC[N+]1(C)Cc2c(Cl)c(Cl)c(Cl)c(Cl)c2C1 | -7.1% | -0.9
SMILES | IMPase Li inh | IMPase inh
CC(C)(C)c1nc2c(C#N)c(-c3ccc(Cl)cc3)ccn2n1 | 36.1%[38.3 µM] | 11.5
CCCCc1cc2c(cn1)=C(OC(=O)c1ccc(Cl)nc1)C(C)(OC(=O)CC)C(=O)C=2 (centres undefined) | 10.2% | .
Cc1nn(CCc2nn[nH]n2)c2nc(C(F)(F)F)cc(C(F)(F)F)c12 | -7.7%[38.3 µM] | 3.5
N.N.N.N.N.N.N.N.N.N.N.N.N.N.O.O.[Ru].[Ru].[Ru] | . | 5.8
COc1ccccc1NC(=O)c1sc2cccc(Cl)c2c1Cl | . | 9.3
COCC(=O)Nc1ccccc1C(=O)Nc1ccc(OC)cc1 | 31.6µM* | 3.6
COc1ccccc1-c1cc(-c2ccccc2)nc(SC(C(N)=O)c2ccccc2)c1C#N (centres undefined) | 7.94µM* | ?
CCOc1ccc(C2C(C(=O)c3ccco3)=C(O)C(=O)N2Cc2cccnc2)cc1OC (centres undefined) | 11.2µM* | -16.9
COc1ccc(-c2cc(-c3ccc(OC)cc3)c(C#N)c(SC)n2)cc1 | 11.2µM* | -8.8
Cc1ccc2nc(NC(=S)NC(=O)c3ccco3)sc2c1 | 12.6µM* | .
CC(C)(C)C1CCc2oc3ccc(NS(=O)(=O)c4cc(Cl)ccc4Cl)cc3c2C1 (centres undefined) | . | 0.0
COc1cccc(NC(=O)CSc2nc3c(oc4ccccc43)c(=O)[nH]2)c1 | -6.7% | .
CC(C)C(C)(C)C(C)(C)C(C)(C)S | 7.3% | .
CN(C)c1ncc2nc(-c3ccc(F)cc3)c(=O)n(-c3ccccc3)c2n1 | -29.6% | .
O=C(CSc1ncnc2c1oc1ccccc12)Nc1ccccc1C(F)(F)F | 5.62µM* | ?
COC(=O)CCCCCc1ccc(C(C)=O)s1 | 10µM* | ?
Oc1cc2c(cc1O)[C@@H]1c3ccc(O)c(O)c3OC[C@]1(O)C2 | 17.2% | .
Cc1cn(S(=O)(=O)c2ccc(Br)c3ccccc23)cn1 | 11.2µM* | ?
O=C(C1=C(O)C(=O)N(CCc2ccccc2)C1c1cccs1)c1ccco1 (centres undefined) | -21.9% | .
COc1ccccc1-c1nnc(NC(=O)OCC(C)C)s1 | 11.2µM* | -14.4

Screens from PubChem.
